Consider 18 compounds from PubChem BioAssay (EPA / NIEHS).

The nature of assay [1]: BSK_CASM3C_SRB: Viability Assessment in the BioMAP Diversity Plus: CASM3C Assay (AID 2283050).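 Further: total protein by SRB staining as cytotoxicity measure in parallel cultures; cells exposed to compound for 24 h.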 To be noted: primary human coronary artery smooth muscle cells.
Read-out in assay [2]: Thrombomodulin, THBD (gene 7056)
The experiment in a line: BSK_CASM3C_Thrombomodulin: BioMAP Diversity Plus: CASM3C Assay for Thrombomodulin Biomarker Activity (AID 2283051).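 Further: thrombomodulin protein level measured by ELISA 24 h after dosing.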 To be noted: primary human coronary artery smooth muscle cells; actives raise or lower the signal.

Read-out in assay [3]: Tissue Factor, F3 (gene 2152)
The experiment in a line: BSK_CASM3C_TissueFactor: BioMAP Diversity Plus: CASM3C Assay for Tissue Factor Biomarker Activity (AID 2283052).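 Further: cell surface tissue factor protein level read by ELISA.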 The settings on record: primary human coronary artery smooth muscle cells; actives raise or lower the signal.

Read-out in assay [4]: Interferon-gamma inducible Protein 10 (IP10), CXCL10 (gene 3627)
The experiment in a line: BSK_hDFCGF_IP10: BioMAP Diversity Plus: hDFCGF Assay for Interferon-gamma inducible Protein 10 (IP10) Biomarker Activity (AID 2283053). The settings on record: primary human foreskin fibroblasts; actives raise or lower the signal. In outline: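 Cells: human dermal foreskin fibroblasts. Exposure: 24 h post-dosing. Detection: IP-10 ELISA, with values expressed against DMSO controls and fitted in both directions.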

Read-out in assay [5]: Urokinase-type plasminogen activator receptor (uPAR), PLAUR (gene 5329)
Kind of assay: BSK_CASM3C_uPAR: BioMAP Diversity Plus: CASM3C Assay for Urokinase-type plasminogen activator receptor (uPAR) Biomarker Activity (AID 2283054).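 Further: cell-surface uPAR protein level quantified by ELISA.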 To be noted: primary human coronary artery smooth muscle cells; actives raise or lower the signal.

Read-out in assay [6]: Vascular cell adhesion molecule 1 (VCAM1), VCAM1 (gene 7412)
The experiment in a line: BSK_CASM3C_VCAM1: BioMAP Diversity Plus: CASM3C Assay for Vascular cell adhesion molecule 1 (VCAM1) Biomarker Activity (AID 2283055).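 Further: VCAM-1 protein level quantified by ELISA on the cells.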 To be noted: primary human coronary artery smooth muscle cells; actives raise or lower the signal.

Read-out in assay [7]: Collagen III, COL3A1 (gene 1281)
Kind of assay: BSK_hDFCGF_CollagenIII: BioMAP Diversity Plus: hDFCGF Assay for Collagen III Biomarker Activity (AID 2283056). To be noted: primary human foreskin fibroblasts; actives raise or lower the signal. The method in brief:
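Human foreskin primary fibroblasts were exposed to test chemicals for 24 h, after which collagen III was quantified by ELISA. Activity was fitted bidirectionally against DMSO as negative control and baseline.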

Read-out in assay [8]: Epidermal growth factor receptor (EGFR), EGFR (gene 1956)
The experiment in a line: BSK_hDFCGF_EGFR: BioMAP Diversity Plus: hDFCGF Assay for Epidermal growth factor receptor (EGFR) Biomarker Activity (AID 2283057). To be noted: primary human foreskin fibroblasts; actives raise or lower the signal. In outline: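 Dosing human primary skin fibroblasts, then measuring surface EGFR by ELISA at 24 h, gives the endpoint; gains and losses relative to DMSO were fitted in both directions.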

Read-out in assay [9]: Interleukin-8 (IL8), CXCL8 (gene 3576)
Kind of assay: BSK_hDFCGF_IL8: BioMAP Diversity Plus: hDFCGF Assay for Interleukin-8 (IL8) Biomarker Activity (AID 2283058). To be noted: primary human foreskin fibroblasts; actives raise or lower the signal. The method in brief:
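hDFCGF human dermal fibroblasts; 24 h chemical exposure; IL-8 by ELISA; bidirectional curve fit vs DMSO baseline; gain or loss of signal scored.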

Assay [10] can be described thus: BSK_hDFCGF_Proliferation: Cell Proliferation Assessment in the BioMAP Diversity Plus: hDFCGF Assay (AID 2283059).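 Further: curves fitted for both rise and fall of signal versus DMSO baseline.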 To be noted: primary human foreskin fibroblasts. In outline: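 Primary human foreskin fibroblasts, sub-confluent; […]; 10% TCA fix, 0.1% SRB stain, A560 total protein. Gain/loss fitted bidirectionally vs DMSO control.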

Where “and” joins values, the source holds several entries; their conditions need not be identical. Identical values can stand only once. A structure can be active in one record and inactive in another. Calls of active or inactive are those of the source. How the source made its calls: active means hit-call score of the fitted dose curve at least 0.9, where 1 is the maximum; inactive means score below 0.9.

On to `O[Si](c1ccccc1)(c1ccccc1)c1ccccc1`, for which the outcome in assay [1], in assay [2], in assay [3], in [4], in assay [5] and in assay [6] was inactive. The outcome in [8] and in assay [9] was inactive. For the same compound, the AC50 is 7.56 µM (active) in [7] and 20 µM (active) in [10].

Regarding `N=C(N)C(F)(F)C(F)(F)C(F)(F)C(F)(F)C(F)(F)C(F)(F)C(F)(F)F`, the result in assay [1], in [2], in assay [3], in assay [5], in assay [6] and in [8] was inactive. In assay [9], the result was inactive. In addition, the AC50 in assay [4] was 42.9 µM (active) and 50.1 µM (active); in [7], 10.9 µM (active) and 10.7 µM (active); in assay [8], 53.9 µM (active); in assay [10], 39.7 µM (active) and 54.7 µM (active).

As to `CCO[Si](CCC(F)(F)C(F)(F)C(F)(F)C(F)(F)C(F)(F)C(F)(F)F)(OCC)OCC`, the result in [1], in [2], in [3], in [4], in assay [5] and in assay [6] was inactive. For the same compound, the outcome in assay [7], in assay [8], in [9] and in assay [10] was inactive. Moreover, in [3], the half-maximal activity concentration (AC50) is 1.58 µM (active).

Turning to `O=S(=O)(OCC(F)F)C(F)(F)F`, the outcome in assay [1], in assay [2], in assay [3], in [4], in assay [5] and in [6] was inactive. The result in assay [7], in [8], in assay [9] and in [10] was inactive.

`C=C(C)C(=O)OCC(F)(F)C(F)(F)C(F)(F)C(F)(F)C(F)(F)C(F)(F)C(F)(F)F`: the outcome in assay [1], in assay [2], in assay [3], in [4], in assay [5] and in [6] was inactive. Also, the result in [7], in assay [8], in assay [9] and in assay [10] was inactive.

Turning to `CCCCOCCOCCOC(=O)CCCCC(=O)OCCOCCOCCCC`, the outcome in assay [1], in assay [2], in [3], in assay [4], in assay [5] and in assay [6] was inactive. In addition, the outcome in assay [7], in assay [8], in assay [9] and in [10] was inactive.

With `FC(F)(I)C(F)(F)C(F)(F)C(F)(F)I`, the AC50 in assay [1] was 43.5 µM (active) and 47.2 µM (active) and 48.7 µM (active); in assay [3] it was 30 µM (active) and 40.4 µM (active); in assay [4] it was 47.9 µM (active) and 55.1 µM (active) and 58.4 µM (active); in [5], 47.2 µM (active) and 43.9 µM (active) and 54.4 µM (active); in assay [6] it was 45.7 µM (active) and 45.6 µM (active) and 47.9 µM (active); in assay [7], 30 µM (active) and 44.1 µM (active) and 39.5 µM (active). Also, the concentration at half-maximal activity (AC50) in [9] was 53.7 µM (active) and 54.7 µM (active) and 56.5 µM (active); in [10] it was 48.7 µM (active) and 45.5 µM (active) and 43.3 µM (active). In addition, the result in assay [2], in [3] and in [8] was inactive.

Take `CCCCNc1ccccc1`: the result in assay [1], in assay [2], in assay [3], in assay [4], in [5] and in [6] was inactive. Further, the outcome in assay [7], in [8], in assay [9] and in assay [10] was inactive.

As to `O=C(Cl)C(F)(F)C(F)(F)C(F)(F)C(F)(F)C(F)(F)C(F)(F)C(F)(F)C(F)(F)F`, the outcome in [1], in assay [2], in assay [3], in assay [5], in assay [6] and in assay [7] was inactive. Moreover, the result in assay [8] and in assay [9] was inactive. In addition, the concentration at half-maximal activity (AC50) in assay [4] was 24.8 µM (active) and 36.7 µM (active) and 32.9 µM (active); in assay [6] it was 30 µM (active); in assay [8], 6.36 µM (active) and 13.7 µM (active); in assay [10], 49.7 µM (active) and 49.4 µM (active) and 49.5 µM (active).

Regarding `OCCCC(F)(F)C(F)(F)C(F)(F)C(F)(F)C(F)(F)C(F)(F)C(F)(F)F`, the half-maximal activity concentration (AC50) in assay [1] was 22.6 µM (active) and 25.1 µM (active); in [3] it was 20.8 µM (active); in assay [4], 11.8 µM (active) and 14 µM (active); in assay [5], 24.5 µM (active) and 45 µM (active); in assay [6] it was 26.2 µM (active) and 41.2 µM (active); in [7], 11.6 µM (active) and 14.6 µM (active). Moreover, the half-maximal activity concentration (AC50) in assay [8] was 9.95 µM (active); in [9] it was 17.8 µM (active) and 20.8 µM (active); in assay [10], 6.74 µM (active) and 7.22 µM (active). Besides, the outcome in assay [2], in [3] and in assay [8] was inactive.

As to `FC(F)(F)C(F)(F)C(F)(F)C(F)(F)C(F)(F)CCI`, the result in [1], in [2], in assay [3], in assay [4], in assay [5] and in assay [6] was inactive. Besides, the result in [7], in assay [8] and in assay [9] was inactive. For the same compound, the AC50 in assay [4] was 22.2 µM (active); in assay [10], 32.1 µM (active) and 31.2 µM (active).

Regarding `O=C(O)C(F)(F)C(F)(F)C(F)F`, the outcome in assay [1], in assay [2], in [3], in assay [4], in [5] and in assay [6] was inactive. The outcome in [7], in [8], in [9] and in assay [10] was inactive.

Regarding `C=CC/C=C/C/C=C/C/C=C/C`, the result in assay [1], in assay [2], in assay [3], in assay [4], in assay [5] and in assay [6] was inactive. Besides, the result in assay [7], in [8], in assay [9] and in assay [10] was inactive.

Turning to `C#C[C@]1(O)CC[C@H]2[C@@H]3CCc4cc(OC)ccc4[C@H]3CC[C@@]21C`, the outcome in [1], in [2], in assay [4], in assay [5], in assay [6] and in [9] was inactive. Further, the concentration at half-maximal activity (AC50) is 0.016 µM (active) in assay [3], 0.00348 µM (active) in assay [7], 0.016 µM (active) in assay [8] and 4.67 µM (active) in [10].

As to `O=S(=O)(OCCOC(F)(F)F)C(F)(F)F`, the outcome in assay [1], in assay [2], in [3], in assay [4], in assay [5] and in [6] was inactive. Moreover, the result in assay [7], in assay [8], in assay [9] and in assay [10] was inactive.

For the compound `C=CC(F)(F)C(F)(F)C(F)(F)C(F)(F)C(F)(F)C(F)(F)C(F)(F)C(F)(F)F`, the result in [1], in assay [2], in assay [3], in assay [4], in assay [5] and in assay [6] was inactive. The result in assay [7], in [8], in [9] and in assay [10] was inactive. The AC50 in assay [8] was 0.27 µM (active).

As to `FC(F)(F)C(F)(F)CNCC(F)(F)C(F)(F)F`, the result in assay [1], in [2], in [3], in assay [4], in [5] and in [6] was inactive. Moreover, the outcome in [7], in [8], in assay [9] and in [10] was inactive. Also, the concentration at half-maximal activity (AC50) in assay [8] is 7.57 µM (active).

With `FC(F)(F)C(F)(F)C(F)(F)CI`, the outcome in assay [1], in [2], in [3], in assay [4], in assay [5] and in [6] was inactive. Also, the result in assay [7], in [8], in [9] and in assay [10] was inactive.
